Screening results deposited in PubChem by Sanford-Burnham Center for Chemical Genomics.
Sampled rows, rich in hits. Any-hit rate of the full collection: about 1.8%.
NadD inh: NadD (S. aureus) enzyme inhibition | purified NadD enzyme, colorimetric absorbance read-out | inhibition, % at 20 µM | 0.78% of 360,000 active | AID 602399; in the data active means inhibition above about 26%
SUMO HTRF inh: inhibitors of human SUMOylation (UBC9). P63279. HTRF SUMOylation assay, SAE1/SAE2 + UBC9, in vitro. inhibition, % at 35 µM. 0.36% of 290,000 active. AID 2006; in the data active means inhibition above about 50%, passing the limit was not always enough
Target sequence (P63279 whole entry, looked up): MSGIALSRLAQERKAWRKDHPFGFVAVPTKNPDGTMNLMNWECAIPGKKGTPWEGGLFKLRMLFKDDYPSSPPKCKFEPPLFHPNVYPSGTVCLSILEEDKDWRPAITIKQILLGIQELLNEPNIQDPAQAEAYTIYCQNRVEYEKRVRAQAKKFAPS
pCIP destab: lowers stability of the mouse p/CIP coactivator protein; 0.01% of 290,000 active; decrease of EGFP signal, % at 10 µM; F442A p/CIP-EGFP cells, EGFP fluorescence, 16 h; AID 1984;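 active means EGFP signal decrease of at least 30% at 10 µM or well 3 SD below plate mean, unless failing retest; inactive means the rest, including hits failing retest or dose response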
PHOSPHO1 inh: blocks human PHOSPHO1 phosphatase activity. Q8TCT1. recombinant PHOSPHO1, absorbance phosphatase assay. inhibition, % at 13.3 µM. 1.1% of 290,000 active. AID 1565; in the data active means inhibition above about 60%
Target sequence (Q8TCT1 whole entry, looked up): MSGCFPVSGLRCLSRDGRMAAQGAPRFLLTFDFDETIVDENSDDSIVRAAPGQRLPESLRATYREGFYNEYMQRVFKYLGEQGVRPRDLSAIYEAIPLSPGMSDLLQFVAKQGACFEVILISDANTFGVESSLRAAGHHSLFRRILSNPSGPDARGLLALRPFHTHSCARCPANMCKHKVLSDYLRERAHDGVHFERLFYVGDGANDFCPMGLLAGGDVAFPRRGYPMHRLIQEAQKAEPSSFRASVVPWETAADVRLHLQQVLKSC
Hits are given with their value; – = inactive; · = no result shown.

SMILES	NadD inh	SUMO HTRF inh	pCIP destab	PHOSPHO1 inh
Cc1cc(NC(=O)c2csc([C@@H]3O[C@H](CO)[C@H](O)[C@H](O)[C@H]3O)n2)n(C)n1	–	·	·	·
CCCN(C)C1CN(Cc2cn(Cc3cc(C)cc(C)c3)nn2)S(=O)(=O)C1 (centres undefined)	–	·	·	·
CCCCc1ccc(NC(=O)CSc2nnc(C)c(=O)n2N)cc1	–	–	–	63
O=C(O)CN1C(=O)/C(=C\c2cccc(OCc3ccc(Cl)cc3Cl)c2)SC1=S	30.3	–	–	–
CC1(c2nnnn2Cc2ccccc2)CCC(=O)N1CCc1ccc(O)cc1 (centres undefined)	–	·	·	·
O=C1Nc2ccc(Br)cc2C1=Nc1cccnc1	–	–	–	–
CC(C)(C)n1nc2c(c1NC(=O)COc1ccc(Cl)cc1)CS(=O)(=O)C2	–	–	–	–
COc1ccc2ccccc2c1/C=N/NC(=O)c1nnn(-c2nonc2N)c1CN(C)C	–	–	–	–
Cc1ccc(C2CC(c3ccco3)n3ncnc3N2)cc1 (centres undefined)	–	–	–	–
Cc1cc(C)c2c(N)c(C(=O)Nc3nccs3)sc2n1	–	–	–	–
CCCNC(=O)c1ccc2c(=O)n(Cc3ccco3)c(=S)[nH]c2c1	–	64	–	–
CCc1cc2c(=O)c(-c3nc4ccccc4n3C)c(COCC(=O)O)oc2cc1O	–	–	–	–
NC(=O)c1cc(-c2ccccc2)nc(N2CCOCC2)n1	–	–	–	–
O=C(Cn1cnc2ccccc2c1=O)Nc1nc2ccccc2s1	–	–	–	–
O=C(NCCCO)Nc1ccc2nc(-c3ccco3)c(-c3ccco3)nc2c1	·	93	–	–
Cc1cc(C(F)(F)F)nn1Cc1n[nH]c(=S)n1-c1cccc(Cl)c1	–	–	–	84
CCNC(=O)C1CCCN(C(=O)c2ccc3c(c2)OCO3)CC1 (centres undefined)	–	·	·	·
Cc1c(NC(=O)COC(=O)c2cc(-c3ccc(-c4ccccc4)cc3)nc3ccccc23)c(=O)n(-c2ccccc2)n1C	49.8	–	–	–
Cn1c(COc2ccc3ccccc3c2)nnc1SCC(=O)O	–	–	–	62
CCC1=NN2C(=N)/C(=C/c3ccc(OS(=O)(=O)c4ccccc4)c(OC)c3)C(=O)N=C2S1	82.0	–	–	–
CCCCOC(=O)CSC1=C(C#N)C(c2ccccc2OCC)C(C#N)C(=O)N1 (centres undefined)	–	–	–	–
COc1ccccc1NC(=S)NCc1ccco1	–	–	–	61.5
CCOC(=O)C1CCN(S(=O)(=O)c2cccc(-c3cn4cccc(C)c4n3)c2)CC1	–	–	–	–
Cc1ccccc1-c1n[nH]c(=S)o1	–	–	–	96.1
C[N+]1(CC(=O)OCCCc2ccccc2)CCOCC1	–	–	–	–
SMILES	NadD inh	SUMO HTRF inh	pCIP destab	PHOSPHO1 inh
COc1cc(OC)cc(C(=O)NC(=S)Nc2cccnc2)c1	–	–	–	–
O=C(CCCN1C(=O)/C(=C\c2ccco2)SC1=S)Nc1ccc(O)cc1C(=O)O	–	·	–	–
O=C(CSc1n[nH]c(-c2ccncc2)n1)c1ccccc1	–	–	–	–
CCCCn1c(N)c(N(CCC(C)C)C(=O)CSc2nc3ccccc3n2C)c(=O)[nH]c1=O	–	·	·	·
CCN(CC(=O)Nc1ccc2c(c1)OCCO2)C(=O)/C=C/c1ccc(OC)cc1OC	–	–	–	62.4
CCc1ccc2nc(NC(=O)Cn3cnc4ccccc4c3=O)sc2c1	–	50	–	–
CCC(=O)N1CCc2cc(S(=O)(=O)CCC(=O)NCCc3ccc(S(N)(=O)=O)cc3)ccc21	–	–	–	–
CC(=O)C1=C(C)OC2(O)c3ccccc3C(=O)C12O (centres undefined)	–	·	–	–
Cc1ccc(-n2c(C)cc(-c3csc(N)n3)c2C)cc1	30.4	–	–	–
O=C(OCc1csc(-c2ccccc2)n1)C1=NN(c2ccccc2)C(=O)CC1	–	·	·	·
Cc1oc2c(c1C(=O)O)C(=O)c1ccccc1C2=O	–	–	–	–
NC(=O)CC(NC(=O)Cc1cccc2ccccc12)c1ccc(NC2CCCCCC2)c([N+](=O)[O-])c1 (centres undefined)	–	61	–	–
CC(C(=O)Nc1ccc(C(=O)O)c(O)c1)N1C(=O)/C(=C\c2ccco2)SC1=S (centres undefined)	–	57	–	–
CC(C)Oc1ccc2ccccc2c1CNC[C@H]1O[C@@H](n2ccc(N)nc2=O)[C@H](O)[C@@H]1O	–	·	·	·
CCN(CC)S(=O)(=O)c1cccc(-c2nnc(SCC(=O)c3ccc(Cl)s3)n2C)c1	–	–	–	63.7
Oc1nc(Nc2cccc(Cl)c2)sc1/C=C1\C=Nc2ccccc21	–	–	–	–
CC(=O)c1ccc(NC(=O)CC2Nc3cccc4cccc(c34)NC2=O)cc1 (centres undefined)	–	96	–	–
COc1cccc(C2CC(=O)N3CN(c4cccc(Cl)c4C)CSC3=C2C#N)c1OC (centres undefined)	–	–	–	88
CCC(=O)Nc1ccc(NC(=O)CSc2nnc(-c3ccc(O)cc3)n2CC2CCCO2)cc1 (centres undefined)	–	–	–	–
COCCNC(=S)Nc1ccc(Cl)c(Cl)c1	–	–	–	64
CC(C)(C)n1nc2c(c1NC(=O)COc1ccc(Cl)cc1)CSC2	46.5	–	–	–
Cc1ccnc(NC(=O)CSc2cc(=O)n(C)c3ccccc23)c1	–	–	–	63
CCN(C(=O)COC(=O)c1cc(-c2cccs2)nc2ccccc12)C1CCS(=O)(=O)C1 (centres undefined)	–	–	–	62.9
Cn1c(SCC(=O)N2CCOCC2)nnc1-c1cccc(NC(=O)c2ccccc2)c1	–	–	–	91.8
COc1ccccc1Cn1c(=S)[nH]c2cc(C(=O)N3CCN(c4ccccc4OC)CC3)ccc2c1=O	–	–	–	–
SMILES	NadD inh	SUMO HTRF inh	pCIP destab	PHOSPHO1 inh
O=C(NCc1ccco1)c1cnn2c(C(F)(F)F)cc(-c3ccccc3)nc12	–	–	–	–
O=C(C1CCN(S(=O)(=O)c2cccc3nsnc23)CC1)N1CCc2ccccc21	–	–	–	–
N#CCCn1[nH]c(-c2ccccc2)cc1=O	–	69.4	–	–
CC1=Nc2nc(N3CCCCCC3)c(C#N)c3c4c(nc(c23)N1)N(c1ccc2ccccc2c1)C(=O)C4	55	·	·	·
CCc1cc(-c2cnnn2Cc2ccccc2)ccc1-c1cn(CC(C)C)nn1	–	·	·	·
Cc1ccc(C2CC(=O)N3CN(Cc4ccco4)CSC3=C2C#N)cc1 (centres undefined)	–	–	–	76
Cc1ccc(-c2nnc(SCC(=O)N3CCCC3)o2)cc1C	–	–	–	92.4
CC1CN(Cc2cc(=O)oc3cc(O)c(Cl)cc23)CC(C)O1 (centres undefined)	–	–	–	–
COc1cccc(-c2nnc(SCc3ccc(C#N)cc3)n2Cc2ccco2)c1	–	–	–	65
Cc1ccc(-c2nnn(CC(=O)Nc3ccc4nn(-c5ccccc5)nc4c3)n2)o1	34.1	–	–	–
CN(Cc1cc([N+](=O)[O-])c2cccnc2c1O)C1CCCCC1	·	–	–	–
CCOC(=O)C1(Cc2cccc(Cl)c2)CCCN(C(=O)c2ccoc2C)C1 (centres undefined)	–	–	–	61.0
S=c1[nH]nc(Cc2cccc3ccccc23)n1-c1ccccc1	–	–	–	94.5
